The source of these data is the supplement of paper PMC7724964.

Assay in all cases: phage ELISA signal ratio (GST-PRM binding over GST background); higher = stronger binding of peptide-phage to the PRM
(ELISA stands for enzyme-linked immunosorbent assay.)

For assay [1], the target named is T1, TOM1L1 1-150 VHS (domain begin residue: 1, domain end residue: 150), O75674.
T1 chain: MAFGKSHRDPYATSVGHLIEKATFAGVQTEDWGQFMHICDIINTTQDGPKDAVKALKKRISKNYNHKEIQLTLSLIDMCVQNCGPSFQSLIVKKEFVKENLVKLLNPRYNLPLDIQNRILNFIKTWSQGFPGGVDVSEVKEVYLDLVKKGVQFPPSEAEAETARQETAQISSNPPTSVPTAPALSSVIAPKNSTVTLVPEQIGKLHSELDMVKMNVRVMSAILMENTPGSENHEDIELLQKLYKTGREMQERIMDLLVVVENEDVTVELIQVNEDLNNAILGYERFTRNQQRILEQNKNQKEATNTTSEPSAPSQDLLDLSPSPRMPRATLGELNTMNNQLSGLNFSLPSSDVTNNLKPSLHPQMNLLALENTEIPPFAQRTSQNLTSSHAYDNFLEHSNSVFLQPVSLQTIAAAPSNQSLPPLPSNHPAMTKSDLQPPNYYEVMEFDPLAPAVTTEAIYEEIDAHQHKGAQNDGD
The method in brief:
(§1)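 An M13 phage library with randomized hexadecapeptides on the gene-8 major coat protein, each peptide lacking cysteine and flanked by glycine, was selected for five rounds against human peptide recognition domains fused to the C-terminus of glutathione S-transferase (GST) and expressed in 96-well plates. Approximately 48 clones from rounds 4 and 5 went to phage ELISA. The reported value is the ELISA signal on the GST-domain fusion over the signal on GST alone, and positive clones were sequenced.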

Assay [2] has as its target T2, TOM1L2 1-153 VHS (domain begin residue: 1, domain end residue: 153), Q6ZVM7.
T2 chain: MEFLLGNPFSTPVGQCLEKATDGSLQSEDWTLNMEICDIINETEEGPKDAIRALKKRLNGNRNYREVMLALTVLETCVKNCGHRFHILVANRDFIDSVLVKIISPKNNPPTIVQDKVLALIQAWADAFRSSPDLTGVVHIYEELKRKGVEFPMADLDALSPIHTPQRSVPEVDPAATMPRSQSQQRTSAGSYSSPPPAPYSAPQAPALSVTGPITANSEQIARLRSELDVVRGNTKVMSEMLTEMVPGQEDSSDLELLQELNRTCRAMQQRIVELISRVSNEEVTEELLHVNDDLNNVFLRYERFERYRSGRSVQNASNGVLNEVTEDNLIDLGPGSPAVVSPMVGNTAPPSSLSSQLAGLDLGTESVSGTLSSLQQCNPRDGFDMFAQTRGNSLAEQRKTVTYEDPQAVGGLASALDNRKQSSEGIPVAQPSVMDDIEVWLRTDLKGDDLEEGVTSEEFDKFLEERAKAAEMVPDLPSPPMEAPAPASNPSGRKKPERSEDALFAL
Summed up: as §1

Assay [3] concerns the target TRIM25 439-630 SPRY (domain begin residue: 439, domain end residue: 630), Q14258. The method in brief: as §1
In assay [4] the target is T3, TRIM11 268-461 SPRY (domain begin residue: 268, domain end residue: 461), Q96F44.
T3 chain: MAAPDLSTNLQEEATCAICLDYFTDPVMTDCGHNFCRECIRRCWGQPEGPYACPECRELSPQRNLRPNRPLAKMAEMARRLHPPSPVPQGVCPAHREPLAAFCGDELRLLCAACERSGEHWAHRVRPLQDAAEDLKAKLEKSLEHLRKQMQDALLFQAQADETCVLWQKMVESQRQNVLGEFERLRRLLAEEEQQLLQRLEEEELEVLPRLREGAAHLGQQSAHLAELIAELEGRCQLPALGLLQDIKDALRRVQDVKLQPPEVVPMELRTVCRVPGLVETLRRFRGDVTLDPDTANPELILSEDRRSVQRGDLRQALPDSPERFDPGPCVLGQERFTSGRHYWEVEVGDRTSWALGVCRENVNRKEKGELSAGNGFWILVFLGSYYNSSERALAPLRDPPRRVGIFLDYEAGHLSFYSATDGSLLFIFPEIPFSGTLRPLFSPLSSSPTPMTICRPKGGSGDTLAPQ
Summed up:
as §1

Assay [5] deals with TRIM21 268-465 SPRY (domain begin residue: 268, domain end residue: 465), P19474. Summed up: as §1
Assay [6] has as its target TRIM30 281-496 SPRY (domain begin residue: 281, domain end residue: 496). Summed up:
as §1

Assay [7] has as its target T4, TRIM10 292-481 SPRY (domain begin residue: 292, domain end residue: 481), Q9UDY6.
T4 chain: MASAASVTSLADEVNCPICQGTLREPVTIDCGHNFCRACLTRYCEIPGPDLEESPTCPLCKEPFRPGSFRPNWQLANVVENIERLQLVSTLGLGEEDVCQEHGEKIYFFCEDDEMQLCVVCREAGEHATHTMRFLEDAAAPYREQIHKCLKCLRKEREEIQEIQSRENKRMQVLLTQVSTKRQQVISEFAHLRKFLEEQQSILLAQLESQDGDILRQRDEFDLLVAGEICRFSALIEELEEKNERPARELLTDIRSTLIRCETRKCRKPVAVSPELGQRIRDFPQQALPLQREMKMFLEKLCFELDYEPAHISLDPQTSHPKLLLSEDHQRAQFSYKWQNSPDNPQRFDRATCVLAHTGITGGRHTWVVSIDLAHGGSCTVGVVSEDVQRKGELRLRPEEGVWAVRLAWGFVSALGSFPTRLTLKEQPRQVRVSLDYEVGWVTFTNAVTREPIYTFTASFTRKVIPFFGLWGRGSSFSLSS
The method in brief:
as §1

The target of assay [8] is T5, TRIM39 319-514 SPRY (domain begin residue: 319, domain end residue: 514), Q9HCM9.
T5 chain: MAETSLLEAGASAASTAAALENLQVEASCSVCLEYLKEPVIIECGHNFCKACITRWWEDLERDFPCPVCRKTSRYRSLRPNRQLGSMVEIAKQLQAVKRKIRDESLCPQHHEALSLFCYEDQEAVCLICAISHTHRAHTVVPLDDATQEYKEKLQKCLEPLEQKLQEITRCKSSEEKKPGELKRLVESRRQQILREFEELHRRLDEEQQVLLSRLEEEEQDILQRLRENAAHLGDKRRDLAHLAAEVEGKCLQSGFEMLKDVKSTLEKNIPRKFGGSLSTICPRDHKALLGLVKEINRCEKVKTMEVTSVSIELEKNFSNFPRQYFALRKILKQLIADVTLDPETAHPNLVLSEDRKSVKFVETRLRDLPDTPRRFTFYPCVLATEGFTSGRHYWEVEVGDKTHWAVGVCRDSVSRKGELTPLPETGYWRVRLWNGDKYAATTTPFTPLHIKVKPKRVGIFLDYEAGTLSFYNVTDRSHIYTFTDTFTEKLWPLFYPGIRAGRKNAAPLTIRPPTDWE
The method in brief:
as §1

Assay [9] addresses TLN2 312-417 IRS (domain begin residue: 312, domain end residue: 417), Q9Y4G6. Summed up:
as §1

Assay [10] deals with TRIM7 324-511 SPRY (domain begin residue: 324, domain end residue: 511), Q9C029. Summed up:
as §1

Chain of TRIM21 268-465 SPRY (domain begin residue: 268, domain end residue: 465), P19474 (P19474 whole entry): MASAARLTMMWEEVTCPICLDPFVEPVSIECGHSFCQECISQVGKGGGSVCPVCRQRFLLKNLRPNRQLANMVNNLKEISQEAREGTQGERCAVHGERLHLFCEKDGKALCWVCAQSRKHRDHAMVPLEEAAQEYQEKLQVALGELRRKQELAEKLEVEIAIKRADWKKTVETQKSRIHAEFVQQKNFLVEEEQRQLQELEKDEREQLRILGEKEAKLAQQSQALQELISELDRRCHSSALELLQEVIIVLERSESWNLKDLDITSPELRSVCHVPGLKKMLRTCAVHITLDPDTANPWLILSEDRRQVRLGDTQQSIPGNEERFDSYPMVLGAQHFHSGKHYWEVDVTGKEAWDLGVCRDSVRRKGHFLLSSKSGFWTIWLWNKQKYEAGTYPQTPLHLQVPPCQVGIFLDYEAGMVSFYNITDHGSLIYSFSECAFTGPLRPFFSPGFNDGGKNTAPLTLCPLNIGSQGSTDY
Chain of TLN2 312-417 IRS (domain begin residue: 312, domain end residue: 417), Q9Y4G6 (Q9Y4G6 whole entry): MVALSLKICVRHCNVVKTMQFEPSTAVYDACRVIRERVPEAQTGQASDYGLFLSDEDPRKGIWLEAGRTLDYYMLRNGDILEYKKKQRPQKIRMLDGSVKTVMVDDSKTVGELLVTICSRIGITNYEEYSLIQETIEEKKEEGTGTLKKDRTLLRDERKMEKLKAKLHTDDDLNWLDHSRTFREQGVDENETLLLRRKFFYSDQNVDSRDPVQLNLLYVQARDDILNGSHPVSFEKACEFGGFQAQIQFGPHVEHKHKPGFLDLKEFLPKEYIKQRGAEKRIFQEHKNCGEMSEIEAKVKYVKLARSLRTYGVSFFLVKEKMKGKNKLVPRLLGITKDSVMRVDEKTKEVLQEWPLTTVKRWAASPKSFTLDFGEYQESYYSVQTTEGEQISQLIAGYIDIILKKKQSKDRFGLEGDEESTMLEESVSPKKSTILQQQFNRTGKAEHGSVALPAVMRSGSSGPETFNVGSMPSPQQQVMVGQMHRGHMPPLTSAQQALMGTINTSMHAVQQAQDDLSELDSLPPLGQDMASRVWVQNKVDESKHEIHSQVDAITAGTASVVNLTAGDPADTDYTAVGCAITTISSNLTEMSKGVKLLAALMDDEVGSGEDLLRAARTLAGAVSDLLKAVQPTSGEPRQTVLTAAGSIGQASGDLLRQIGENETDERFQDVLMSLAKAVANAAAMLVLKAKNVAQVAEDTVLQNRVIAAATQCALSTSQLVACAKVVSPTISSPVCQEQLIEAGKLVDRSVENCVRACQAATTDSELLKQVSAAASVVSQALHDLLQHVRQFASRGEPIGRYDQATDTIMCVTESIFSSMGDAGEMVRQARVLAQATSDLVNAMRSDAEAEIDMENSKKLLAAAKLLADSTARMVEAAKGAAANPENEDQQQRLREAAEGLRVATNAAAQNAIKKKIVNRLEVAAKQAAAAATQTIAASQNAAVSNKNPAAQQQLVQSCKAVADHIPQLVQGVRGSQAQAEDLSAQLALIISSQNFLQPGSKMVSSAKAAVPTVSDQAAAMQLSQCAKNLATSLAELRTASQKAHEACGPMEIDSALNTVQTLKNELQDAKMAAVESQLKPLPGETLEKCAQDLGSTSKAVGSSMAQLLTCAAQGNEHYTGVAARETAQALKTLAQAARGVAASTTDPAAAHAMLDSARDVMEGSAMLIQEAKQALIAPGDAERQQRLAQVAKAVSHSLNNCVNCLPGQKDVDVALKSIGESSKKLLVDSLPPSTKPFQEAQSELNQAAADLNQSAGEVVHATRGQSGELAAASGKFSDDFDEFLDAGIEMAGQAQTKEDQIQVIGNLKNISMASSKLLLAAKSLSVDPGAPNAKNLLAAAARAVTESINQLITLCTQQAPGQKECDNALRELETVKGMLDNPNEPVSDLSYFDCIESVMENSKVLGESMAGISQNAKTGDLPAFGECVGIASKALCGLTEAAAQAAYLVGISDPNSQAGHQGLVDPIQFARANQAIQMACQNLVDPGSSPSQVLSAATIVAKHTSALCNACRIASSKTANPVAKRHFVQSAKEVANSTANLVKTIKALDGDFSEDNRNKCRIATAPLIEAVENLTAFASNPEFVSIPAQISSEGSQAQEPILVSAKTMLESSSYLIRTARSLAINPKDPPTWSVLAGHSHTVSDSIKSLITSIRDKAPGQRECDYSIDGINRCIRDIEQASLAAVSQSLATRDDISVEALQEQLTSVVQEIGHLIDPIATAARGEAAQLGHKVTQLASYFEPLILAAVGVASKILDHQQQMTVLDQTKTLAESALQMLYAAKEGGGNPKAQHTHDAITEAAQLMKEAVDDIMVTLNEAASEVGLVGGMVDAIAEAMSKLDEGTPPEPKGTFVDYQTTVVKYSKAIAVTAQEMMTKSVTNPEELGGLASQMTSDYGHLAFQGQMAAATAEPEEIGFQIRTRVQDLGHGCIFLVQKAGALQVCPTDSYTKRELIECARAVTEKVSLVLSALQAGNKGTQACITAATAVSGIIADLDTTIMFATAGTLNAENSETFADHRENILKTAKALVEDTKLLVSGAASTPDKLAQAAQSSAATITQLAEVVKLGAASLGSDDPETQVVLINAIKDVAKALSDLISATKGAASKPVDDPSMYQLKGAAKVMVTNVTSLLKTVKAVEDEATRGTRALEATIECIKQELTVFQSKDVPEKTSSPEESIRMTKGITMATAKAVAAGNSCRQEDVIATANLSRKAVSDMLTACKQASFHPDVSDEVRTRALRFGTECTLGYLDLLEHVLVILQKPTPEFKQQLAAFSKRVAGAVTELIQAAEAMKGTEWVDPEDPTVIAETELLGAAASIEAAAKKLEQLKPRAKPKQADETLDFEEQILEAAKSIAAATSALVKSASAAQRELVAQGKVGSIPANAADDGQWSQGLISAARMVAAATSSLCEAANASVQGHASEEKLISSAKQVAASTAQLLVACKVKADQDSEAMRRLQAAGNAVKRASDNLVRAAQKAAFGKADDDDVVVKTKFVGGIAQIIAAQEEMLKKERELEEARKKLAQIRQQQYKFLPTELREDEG
Chain of TRIM25 439-630 SPRY (domain begin residue: 439, domain end residue: 630), Q14258 (Q14258 whole entry): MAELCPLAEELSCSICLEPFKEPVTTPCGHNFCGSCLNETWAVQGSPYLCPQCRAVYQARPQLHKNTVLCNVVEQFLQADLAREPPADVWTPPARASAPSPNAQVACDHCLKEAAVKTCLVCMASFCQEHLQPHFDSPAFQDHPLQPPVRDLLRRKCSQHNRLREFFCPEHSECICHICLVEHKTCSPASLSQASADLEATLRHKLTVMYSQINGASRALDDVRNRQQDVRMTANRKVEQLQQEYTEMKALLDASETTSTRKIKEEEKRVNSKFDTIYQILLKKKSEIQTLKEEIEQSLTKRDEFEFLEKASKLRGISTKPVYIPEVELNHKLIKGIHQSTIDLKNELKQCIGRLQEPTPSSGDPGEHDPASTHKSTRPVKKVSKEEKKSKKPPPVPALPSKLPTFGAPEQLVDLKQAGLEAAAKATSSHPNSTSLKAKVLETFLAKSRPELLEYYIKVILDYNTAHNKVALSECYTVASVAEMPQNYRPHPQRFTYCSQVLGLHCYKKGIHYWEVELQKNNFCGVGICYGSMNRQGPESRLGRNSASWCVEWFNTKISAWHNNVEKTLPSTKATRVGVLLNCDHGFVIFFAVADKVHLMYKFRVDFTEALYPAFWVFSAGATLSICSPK

For ETDKWVPSYLWWANYS, the “phage ELISA signal ratio” value in [1] is 16.8.

On to KWNDDDWWTYFVSQVE, for which, in assay [2], the “phage ELISA signal ratio” value stood at 20.3. As for FETPWQIEDVWGMAGF, in assay [3], the “phage ELISA signal ratio” value was determined as 27.1. In the case of DFTWLHSEKWWPEEWG, in [1], the “phage ELISA signal ratio” value amounted to 14.3. Still for that read-out and setting: the figure for DDHLWHPSFKWWDEYV is 15.8; for IEWEWLDSKEWWPKEF it is 32.5. As for VGTFMFGEMPSWVVST, the “phage ELISA signal ratio” value in assay [4] was 19.6. The same measure, in the same setting: in the case of QFFLFQSAPSWVLQPI it was 13.8. With MHDDLDWVHHMAVPQV, in assay [5], the “phage ELISA signal ratio” value is 27.1. As for WDEEDDHWWEHFFWFQ, the “phage ELISA signal ratio” value in [1] stood at 12.6. With TELPFTYMTRIPSWVW, in assay [4], the “phage ELISA signal ratio” value amounted to 30. With IEIPWTQEFIQHWTQG, the “phage ELISA signal ratio” value in assay [2] was 18.4. Still for that read-out and setting: the figure for TEMWTPAQQALWAYIT is 8.79. With WEMTLMEEAWATKFEV, in assay [5], the “phage ELISA signal ratio” value was 29.9. As to WDWQTDYGYWEDFVPV, in [6], the “phage ELISA signal ratio” value is 4.08. As for PFTYYSSEMYPWYIFG, the “phage ELISA signal ratio” value in assay [4] came to 11.1. Same read-out and setting: the figure for QVFWYPQAEEWPWFLD is 34.5. With YQDWDWDPEMKRMVVS, the “phage ELISA signal ratio” value in assay [2] was 4.04.

Turning to ELTTFHFYKEAPVWVI, in [4], the “phage ELISA signal ratio” value is 31.5.

For DVIPWDTWNFWREQDF, the “phage ELISA signal ratio” value in assay [6] came to 9.37. On to KVNTFHFMDPPDWLTH, for which the “phage ELISA signal ratio” value in assay [4] is 14.3. Take WEDGWLIPNAQDFQGM: the “phage ELISA signal ratio” value in [7] stood at 3.64. VFEFMDRADWPDWVMM: in assay [4], the “phage ELISA signal ratio” value was found to be 20.4. For GWYEMEGWGMPKDIET, the “phage ELISA signal ratio” value in [8] is 3.7. With MMFAGLGTPNPYEVTT, the “phage ELISA signal ratio” value in [2] was found to be 16.9.

As to GLASYFADNYHLIFSE, the “phage ELISA signal ratio” value in assay [2] amounted to 22.4. In the case of AFENNQQAILQYMMDV, in [2], the “phage ELISA signal ratio” value came out at 22.7.

For the molecule WTASQYWVYEDGFIPG, in assay [9], the “phage ELISA signal ratio” value was determined as 23.7. With MTMDFHPDWWDVADQW, the “phage ELISA signal ratio” value in assay [10] was found to be 29.6.
